Reference: PubChem BioAssay AID1508600 (Functional Genomics Laboratory (NCATS/FGL), 2020)
Out of some 53,000 sequences screened, about 3,700 (7%) were called active.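 Rule for the calls: active = gene knockdowns whose robust z-score for IL-1 alpha signal is at least 2 or at most -2, so actives lie on both sides; inactive = the rest.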 The full list was thinned out, with actives kept by preference.

test: Components of the Cytosolic LPS Sensing Pathway: Gene Identification via Genome-wide siRNA Screen; conditions: RAW264.7 macrophages, IL-1a HTRF, actives lie on both sides, screened at 100 nM (by protocol), cells primed 5 h with Pam3CSK4 first;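 note: robust z of the log signal after scaling to non-targeting control siRNA wells of the plate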
In short: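 IL-1a HTRF of supernatants after 24 hour LipidA transfection of Pam3CSK4-primed (5 hours) RAW264.7 cells, 48h post-siRNA transfection (100 nM). Scores: percent of plate negative-control median, then log-based robust z-score.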

Question: Which z-score does the source give for GGACAUUAGGAAAUUAGAUTT against Ppp3cc here?
Answer: The z-score was -0.404 (inactive).

Question: Which z-score does the source give for GGUUACUAUGGAGACCUGGTT against Mia here?
Answer: Its z-score is 0.429 (inactive).

Question: Which z-score does the source give for GGAGUAAAUUGAGAAACCATT against Acsm5 here?
Answer: The z-score was -0.149 (inactive).

Question: With GGUGAGCACUAAAUGCAGATT against Cldn16 as the sequence, how does the z-score read?
Answer: The z-score was 0.892 (inactive).

Question: Which z-score does the source give for GGUGCCCAUGCUUGUAGGATT against Cstdc1 here?
Answer: Its z-score is 2.03 (active).

Question: With CCGCUUCUCUAGUGAAUAATT against Uros as the sequence, how does the z-score read?
Answer: The z-score was -1.56 (inactive).

Question: With GGUUCUAGAUGCUAAUAAGTT against Ciao3 as the sequence, how does the z-score read?
Answer: Its z-score is -0.381 (inactive).

Question: For GGAGAUACUGAAAGAGGCCTT against C1qtnf12, which z-score is on record?
Answer: The z-score was -1.25 (inactive).

Question: Which z-score does the source give for GGCAAUCUACUCAUUGUUGTT against Olfr1239 here?
Answer: Its z-score is -0.719 (inactive).

Question: For GGUUUAGCAUCGUCCUAUATT against Crmp1, which z-score is on record?
Answer: Its z-score is -0.495 (inactive).

Question: Which z-score does the source give for GGAUCACCUAACGUAAUGGTT against Phlda1 here?
Answer: The z-score was -1.31 (inactive).

Question: For GCUGUUUUGAGGAGCCUUCTT against Zfp410, which z-score is on record?
Answer: The z-score was -0.962 (inactive).

Question: For GGAAGAGUGUUUAAACUAUTT against Kbtbd8, which z-score is on record?
Answer: The z-score was -0.591 (inactive).

Question: Which z-score does the source give for GGUCAUCUCAGUACUACAATT against Dgat2 here?
Answer: The z-score was 0.251 (inactive).

Question: Which z-score does the source give for GGAUUAUGCAAGUUACAUUTT against Nsf here?
Answer: The z-score was -0.63 (inactive).

Question: For CCAAAACUAGGAAGAAACATT against Olfr716, which z-score is on record?
Answer: Its z-score is -2.3 (active).

Question: Which z-score does the source give for GGAAAAAGAUGCGACAAUGTT against A930012O16Rik here?
Answer: Its z-score is -1.01 (inactive).

Question: For “GGCUUUCAAGACACUUCUUTT against Ccl6”, which z-score is on record?
Answer: The z-score was -1.6 (inactive).

Question: For “GCUUCGUGGCUUUUUAUGATT against Dlgap3”, which z-score is on record?
Answer: The z-score was -0.788 (inactive).

Question: Which z-score does the source give for GCUGCCUACCUGUGAAAGUTT against Pgam2 here?
Answer: The z-score was 2.82 (active).

Question: With CCAGAAGUUAGAACAGUUCTT against Rp9 as the sequence, how does the z-score read?
Answer: Its z-score is 1.49 (inactive).

Question: For GCAGCUAUUGAGCAUGGUGTT against Atp6v1g3, which z-score is on record?
Answer: The z-score was -2.16 (active).

Question: With CGAGAAUAUGUGAGAGCUUTT against Dcaf13 as the sequence, how does the z-score read?
Answer: The z-score was -0.793 (inactive).

Question: With GGAAAUUGCUCAGGAGUUUTT against Anxa5 as the sequence, how does the z-score read?
Answer: Its z-score is -1.26 (inactive).

Question: For GGACUUUGAUCAGCUGUCUTT against Tmem17, which z-score is on record?
Answer: Its z-score is -2.12 (active).

Question: With CGUGCAGUGUGCUUCACAATT against Smarcad1 as the sequence, how does the z-score read?
Answer: Its z-score is -1.89 (inactive).

Question: Which z-score does the source give for GGCUCAGAUCAGAACUACGTT against Inpp4a here?
Answer: Its z-score is -0.129 (inactive).

Question: For GGAUCUGUGAGUUUGUAGCTT against D930030D11Rik, which z-score is on record?
Answer: The z-score was 0.585 (inactive).

Question: With CGAUGACGGGAAAUAAUUUTT against Snx4 as the sequence, how does the z-score read?
Answer: The z-score was -0.663 (inactive).

Question: Which z-score does the source give for GCUACACAUGGGAACUAACTT against 4631405J19Rik here?
Answer: The z-score was 1.51 (inactive).

Question: With GGUCAUAGAUGAGCUUAGUTT against Appl1 as the sequence, how does the z-score read?
Answer: Its z-score is -0.763 (inactive).

Question: Which z-score does the source give for GGAACCAAGGAUGUGAAAGTT against Rab13 here?
Answer: Its z-score is -2.17 (active).

Question: With GCCCGCAUUCUUAUUCGAUTT against Tmem64 as the sequence, how does the z-score read?
Answer: The z-score was -1.13 (inactive).

Question: Which z-score does the source give for GGUUGUGCAAGAGUAUGAATT against Nphs2 here?
Answer: The z-score was 0.316 (inactive).

Question: Which z-score does the source give for GCGAUCUAGAAAUUGACAATT against St13 here?
Answer: Its z-score is -0.59 (inactive).

Question: Which z-score does the source give for GGAAUGAGUUAGAAUAGCGTT against BC004004 here?
Answer: The z-score was -0.923 (inactive).

Question: With CCAGCUAAAAAGAUGGUAGTT against Rreb1 as the sequence, how does the z-score read?
Answer: Its z-score is 0.319 (inactive).

Question: Which z-score does the source give for GGCAUGAAUACAUCACAGCTT against Vmn1r220 here?
Answer: The z-score was -0.808 (inactive).

Question: For GUUUUUCUGGGCAAUUUUATT against Olfr739, which z-score is on record?
Answer: The z-score was 2.11 (active).

Question: With GCCUCACUUGAUGAAAUGGTT against Sccpdh as the sequence, how does the z-score read?
Answer: The z-score was -2.13 (active).

Question: For GGAAGAAGAAAGAUUCAAATT against Bcan, which z-score is on record?
Answer: Its z-score is -0.862 (inactive).

Question: Which z-score does the source give for GGAUCAUCCAAGUGUUCCGTT against Olfr555 here?
Answer: The z-score was 1.51 (inactive).

Question: Which z-score does the source give for GACUAUGUGGUCUACUCGUTT against Drd4 here?
Answer: The z-score was 2.86 (active).

Question: For CCUCUAUUCUCCGUCUAUGTT against Fars2, which z-score is on record?
Answer: The z-score was 2.45 (active).

Question: Which z-score does the source give for GGACAUCCAGACAAUGAGGTT against Fam13b here?
Answer: The z-score was -1.62 (inactive).

Question: For GGGAUAAAAACCAUGGUUUTT against Pramel27, which z-score is on record?
Answer: Its z-score is 0.113 (inactive).

Question: Which z-score does the source give for GGGUUUAUGGGCAUGUCCCTT against Adipor2 here?
Answer: Its z-score is -0.964 (inactive).

Question: Which z-score does the source give for CCUCUUAGAUCAGGAUUAUTT against Usp37 here?
Answer: Its z-score is 0.991 (inactive).

Question: Which z-score does the source give for GGGCUUUGUGCCCAACAUGTT against Rtcb here?
Answer: Its z-score is 0.278 (inactive).

Question: For GGAUGAGCAAGAAAUCCCUTT against Ccdc137, which z-score is on record?
Answer: Its z-score is -0.873 (inactive).

Question: Which z-score does the source give for GGCCUAGUUCCAGUUAUGCTT against Olfr1093 here?
Answer: Its z-score is -1.41 (inactive).

Question: Which z-score does the source give for “CCAUCUAUUACGGAACGGGTT against Olfr324” here?
Answer: The z-score was 1.36 (inactive).

Question: For GCCUAUUCACCAAAUCACATT against Frrs1, which z-score is on record?
Answer: Its z-score is 0.408 (inactive).

Question: For GCUAUUGGAGAUAUAAUGGTT against Ace, which z-score is on record?
Answer: The z-score was 1.58 (inactive).

Question: Which z-score does the source give for GCCCUUUCAUCAAUAAUGUTT against Slc12a7 here?
Answer: Its z-score is -0.113 (inactive).

Question: For GCUACGUUUACUGACCACATT against Bcat1, which z-score is on record?
Answer: The z-score was 1.55 (inactive).

Question: With GGAUGAGUUCCUUUUACUATT against Cntnap4 as the sequence, how does the z-score read?
Answer: Its z-score is 0.285 (inactive).

Question: With GGUUCGAUGUCCAGUCACUTT against Ppp2ca as the sequence, how does the z-score read?
Answer: Its z-score is -1.41 (inactive).

Question: With GGGUUUCCAGUACCUCAAUTT against Serpina6 as the sequence, how does the z-score read?
Answer: Its z-score is -1.28 (inactive).

Question: Which z-score does the source give for CCUUCUACCUACUUAUUGGTT against Tomm70a here?
Answer: The z-score was 0.178 (inactive).

Question: With GGCUGCAUUACCCAGCUUATT against Olfr853 as the sequence, how does the z-score read?
Answer: The z-score was 0.719 (inactive).

Question: For GGACGUGACUCUCAUCAUCTT against Atp2b3, which z-score is on record?
Answer: Its z-score is 0.929 (inactive).

Question: For GCUUGGAAGACAUUGACCCTT against Brsk2, which z-score is on record?
Answer: Its z-score is -0.996 (inactive).

Question: Which z-score does the source give for GCAAUGAGUACUAUCAUACTT against Gnal here?
Answer: The z-score was -2.71 (active).

Question: For GAAUGCUCUGAGACUUUUATT against Cd300c2, which z-score is on record?
Answer: Its z-score is -2.48 (active).

Question: Which z-score does the source give for CCUACUACACCACUUGGGUTT against Dpm2 here?
Answer: The z-score was 0.365 (inactive).

Question: With GCUUGUUGGUGGUCUCCUGTT against Spink7 as the sequence, how does the z-score read?
Answer: The z-score was -2.28 (active).

Question: With GGUUAGUUCCUUAAAUUCCTT against BC016579 as the sequence, how does the z-score read?
Answer: Its z-score is 1.21 (inactive).
